Compound activity deposited in PubChem BioAssay by several laboratories.
Neddylation inh: blocks human cullin neddylation; TR-FRET cullin neddylation, biochemical; AID 651699; P61081+Q13564; calls only at 25 µM; actives 0.58% (n = 360,000); in the data active = inhibition above about 36%
KLK7 zymogen act: activators of human kallikrein-7 zymogen. P49862. activation, % at 7 µM. actives 0.9% (n = 370,000). purified proKLK7, EDANS-DABCYL substrate fluorescence; 100% is mature enzyme control, 0% vehicle;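 active = activation above the mean of all tested compounds plus 3 SD, computed per campaign excluding outliers beyond control limits, cut at about 13% in these data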
PfG6PD inh: PfG6PD (Plasmodium falciparum) enzyme inhibition. PfGluPho enzyme, NADPH resazurin-diaphorase fluorescence. inhibition, % at 20 µM. actives 0.78% (n = 350,000). AID 504690;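 active = inhibition reaching at least a set limit at 20 µM in the primary screen, cut at about 59% in these data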;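 note: 0% = DMSO wells with substrate and 100% = DMSO wells lacking glucose-6-phosphate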
FAS TE block: FAS thioesterase (human) inhibition; P49327; recombinant FAS-TE, OMFH fluorogenic substrate, fluorescence endpoint; inhibition, % at 15 µM; actives 0.67% (n = 360,000); AID 602261;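 active = compounds whose normalised, plate-corrected inhibition of enzyme fluorescence in the single-dose primary screen is 50% or more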;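 note: 0% = DMSO with enzyme and 100% = substrate without enzyme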
Target sequence (P49327 whole entry, looked up): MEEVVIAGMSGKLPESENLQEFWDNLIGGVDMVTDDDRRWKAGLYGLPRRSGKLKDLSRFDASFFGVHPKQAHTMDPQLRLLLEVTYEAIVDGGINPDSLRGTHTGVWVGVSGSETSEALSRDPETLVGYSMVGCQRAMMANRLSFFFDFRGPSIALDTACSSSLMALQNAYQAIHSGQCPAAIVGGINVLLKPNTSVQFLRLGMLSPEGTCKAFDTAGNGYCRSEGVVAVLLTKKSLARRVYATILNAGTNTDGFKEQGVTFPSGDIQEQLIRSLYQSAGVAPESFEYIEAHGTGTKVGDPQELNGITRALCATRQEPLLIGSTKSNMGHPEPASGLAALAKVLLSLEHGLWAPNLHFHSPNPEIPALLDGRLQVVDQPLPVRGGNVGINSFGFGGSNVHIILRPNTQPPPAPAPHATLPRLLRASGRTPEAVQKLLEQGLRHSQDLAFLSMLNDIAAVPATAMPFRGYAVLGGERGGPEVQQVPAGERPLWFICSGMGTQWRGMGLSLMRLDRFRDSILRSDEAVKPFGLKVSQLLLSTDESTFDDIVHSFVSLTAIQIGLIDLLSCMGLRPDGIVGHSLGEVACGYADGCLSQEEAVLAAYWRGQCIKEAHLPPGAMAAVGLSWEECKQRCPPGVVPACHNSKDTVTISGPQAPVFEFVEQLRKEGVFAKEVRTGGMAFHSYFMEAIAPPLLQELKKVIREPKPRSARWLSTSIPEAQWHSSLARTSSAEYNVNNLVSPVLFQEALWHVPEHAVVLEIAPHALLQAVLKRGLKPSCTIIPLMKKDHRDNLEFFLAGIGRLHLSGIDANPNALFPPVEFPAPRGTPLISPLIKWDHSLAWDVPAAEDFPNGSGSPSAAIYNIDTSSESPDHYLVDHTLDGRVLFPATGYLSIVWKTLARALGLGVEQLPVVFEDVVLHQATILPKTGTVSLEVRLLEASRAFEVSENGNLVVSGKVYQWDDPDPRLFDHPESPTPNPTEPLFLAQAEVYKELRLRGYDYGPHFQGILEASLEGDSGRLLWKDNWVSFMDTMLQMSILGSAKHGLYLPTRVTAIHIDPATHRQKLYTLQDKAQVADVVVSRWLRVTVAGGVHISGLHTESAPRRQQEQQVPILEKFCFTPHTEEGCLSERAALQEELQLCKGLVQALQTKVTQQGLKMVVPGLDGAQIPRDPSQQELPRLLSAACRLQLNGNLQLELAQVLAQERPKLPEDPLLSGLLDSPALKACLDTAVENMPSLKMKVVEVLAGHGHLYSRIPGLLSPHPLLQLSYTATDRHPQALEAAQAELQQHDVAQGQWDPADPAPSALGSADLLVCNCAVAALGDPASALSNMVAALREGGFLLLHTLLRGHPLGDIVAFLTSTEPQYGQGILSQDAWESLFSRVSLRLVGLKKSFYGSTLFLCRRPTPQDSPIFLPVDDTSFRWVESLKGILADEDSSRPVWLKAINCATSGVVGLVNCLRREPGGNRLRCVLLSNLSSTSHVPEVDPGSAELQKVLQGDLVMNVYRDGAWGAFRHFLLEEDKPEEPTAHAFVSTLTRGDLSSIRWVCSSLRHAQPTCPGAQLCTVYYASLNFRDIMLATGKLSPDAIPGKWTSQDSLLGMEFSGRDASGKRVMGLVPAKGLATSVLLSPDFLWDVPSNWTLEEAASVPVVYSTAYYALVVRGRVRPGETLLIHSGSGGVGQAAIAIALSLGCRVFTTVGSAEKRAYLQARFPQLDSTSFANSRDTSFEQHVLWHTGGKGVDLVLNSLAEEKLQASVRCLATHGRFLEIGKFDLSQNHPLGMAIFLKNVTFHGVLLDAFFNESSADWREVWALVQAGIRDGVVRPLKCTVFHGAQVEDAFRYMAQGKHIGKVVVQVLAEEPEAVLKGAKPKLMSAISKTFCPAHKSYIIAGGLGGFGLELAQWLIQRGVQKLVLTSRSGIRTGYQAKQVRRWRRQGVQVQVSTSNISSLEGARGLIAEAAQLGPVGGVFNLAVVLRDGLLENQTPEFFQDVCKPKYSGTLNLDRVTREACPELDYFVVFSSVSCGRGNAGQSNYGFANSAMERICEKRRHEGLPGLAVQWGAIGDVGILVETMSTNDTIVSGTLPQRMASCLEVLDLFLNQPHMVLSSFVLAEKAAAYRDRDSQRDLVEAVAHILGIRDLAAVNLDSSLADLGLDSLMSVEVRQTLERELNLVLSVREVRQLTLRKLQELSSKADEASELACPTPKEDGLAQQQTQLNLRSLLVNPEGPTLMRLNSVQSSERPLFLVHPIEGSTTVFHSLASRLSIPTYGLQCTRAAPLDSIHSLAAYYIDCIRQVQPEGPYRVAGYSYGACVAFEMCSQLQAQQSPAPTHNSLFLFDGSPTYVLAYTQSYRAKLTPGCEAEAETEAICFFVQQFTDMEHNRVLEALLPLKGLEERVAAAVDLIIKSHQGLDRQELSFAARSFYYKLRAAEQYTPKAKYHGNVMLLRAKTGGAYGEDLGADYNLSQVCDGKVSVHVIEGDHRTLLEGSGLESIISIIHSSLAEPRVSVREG
PfG6PD confirm: PfG6PD inhibition, single-dose confirmed | shares compounds with PfG6PD inh | recombinant PfGluPho, NADPH-diaphorase-resazurin fluorescence | inhibition, % at 20 µM | actives 34% (n = 2,400);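 active = inhibition of at least 50% at 20 µM in any single replicate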;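 note: 0% = DMSO with substrate and 100% = DMSO lacking glucose-6-phosphate substrate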
Diaphorase 10uM: inhibits diaphorase or oxidizes, flagging false PfG6PD hits; shares compounds with PfG6PD inh; diaphorase-coupled resazurin reduction, fluorescence, NADPH 10 uM; inhibition, % at 20 µM; actives 39% (n = 820);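 active = average inhibition reaching 50% or more with the compound at 20 µM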;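 note: resorufin red fluorescence formed as diaphorase reduces resazurin using NADPH; 0% = DMSO with enzyme and 100% = DMSO without enzyme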
Diaphorase 30uM: counter-screen for P. falciparum G6PD inhibitors: diaphorase inhibitors, oxidizers | shares compounds with PfG6PD inh | Diaphorase/resazurin coupled assay, resorufin fluorescence, 30 uM NADPH | inhibition, % at 20 µM | actives 29% (n = 820) | AID 504863;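 active = inhibition averaging 50% or more, tested at 20 µM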;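 note: 0% = DMSO with enzyme and 100% = DMSO wells lacking diaphorase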
The depositor's hits bear a star; i = inactive; nt = not tested or not shown; + = active, no number. This is a sample that favours compounds with a hit; in the whole collection about 2.7% have one here.

SMILES	Neddylation inh	KLK7 zymogen act	PfG6PD inh	FAS TE block	PfG6PD confirm	others
CC(C)(C)c1csc(NC(=O)CSc2nc3ccccc3c(=O)[nH]2)n1	i	-0.5	-19.7	5.7	nt
CC(=O)COc1ccc2c(C)c(C)c(=O)oc2c1	nt	-2.6	-14.3	-7.6	nt
Cc1ccc(-c2nc(C(=O)NCC3CCCO3)cc3c2[nH]c2ccccc23)cc1 (stereo not given)	i	-3.2	39.6	22.1	nt
CC(C)N1CCCCC(NC(=O)c2ccc(Cl)cc2Cl)C1=O (stereo not given)	nt	0.2	nt	nt	nt
CC(C)(C)N1C(=O)[C@H]2[C@@H](c3ccc(Br)cc3)N3C(=O)N(c4ccccc4)C(=O)[C@@]3(C)[C@H]2C1=O	i	0.1	3.4	7.7	nt
Cc1ccccc1-c1nc(C(=O)NCC2CCCO2)cc2c1[nH]c1ccccc12 (stereo not given)	i	-0.9	59.7*	19.0	4.7
Nn1c(SCc2ccc([N+](=O)[O-])cc2)nnc1-c1cc(-c2ccccc2)n[nH]1	nt	-0.8	nt	nt	nt
COc1cccc2sc3ccc(C#CC4(O)CCCCC4)cc3c(=O)c12	i	-12.1	68.1*	38.9	30.3
COCCNc1c(-c2ccc(OC)cc2)nc2ccc(Cl)cn12	nt	4.2	64.8*	-4.9	41.5
O=C(CN1CCN(c2ccc(O)cc2)CC1)N1CCc2ccccc21	i	0.2	62.7*	-4.2	19.8
c1ccc(-c2nnc3sc(-c4csc5c4CCCC5)nn23)cc1	i	-0.4	73.5*	12.5	2.9
Cc1cc(C)c(C)c(S(=O)(=O)Nc2ccc3cn[nH]c3c2)c1C	i	-0.8	91.6*	1.4	13.1
COC(=O)c1ccc(C(=O)OC)c(NC(=O)C2CC2)c1	i	-0.1	-4.7	-7.1	nt
CCc1c(C)sc(NC(=O)Cn2nc(C)c([N+](=O)[O-])c2C)c1C(N)=O	i	-0.2	69.0*	3.5	28.6
CN1CCN(c2ccc([N+](=O)[O-])cc2/C=N/NC(=O)c2cccc([N+](=O)[O-])c2)CC1	nt	0.1	nt	nt	nt
CNc1cccnc1C=NNC(N)=S	+	-15.4	73.8*	-4.8	23.4
CNCc1ccccc1Sc1cc(O)ccc1O	i	0.6	92.2*	-3.5	96.7*	Diaphorase 10uM=53.1*;Diaphorase 30uM=17.7
Oc1cc(O)cc(C=Cc2ccc(O)c(O)c2)c1	nt	-134.7	nt	nt	nt
Cc1c(Cl)cccc1NC(=O)C1Cc2ccccc2CN1C(=O)c1ccccc1 (stereo not given)	i	0.2	80.7*	8.4	35.9
O=S(=O)(Nc1cccc(F)c1)c1ccc(S(=O)(=O)N2CCOCC2)cc1	i	-0.1	-14.6	-8.2	nt
COc1ccc(-c2cn3cccnc3n2)cc1NC(=O)c1cc(OC)c(OC)c(OC)c1	nt	5.2	-7.3	-3.8	nt
CCN(CC)c1ccc(NC(=O)c2ccc(=O)[nH]c2)cc1S(=O)(=O)Nc1ccccc1OC	i	0.8	61.8*	9.6	40.6
Cc1cc(N2CCN(C(=O)Oc3ccc(-c4ccccc4)cc3)CC2)c2ccccc2n1	nt	-0.6	nt	nt	nt
Clc1ccc(CN2CCN(c3ncc(Cc4ccccc4)cn3)CC2)c(Cl)c1	nt	1.1	nt	nt	nt
COc1ccc(-c2coc3cc(O)ccc3c2=O)cc1	nt	-7.3	1.4	-1.9	nt
SMILES	Neddylation inh	KLK7 zymogen act	PfG6PD inh	FAS TE block	PfG6PD confirm	others
O=S(=O)(CC1NCc2ccccc21)NC1CCCC1 (stereo not given)	nt	-0.4	nt	nt	nt
COC(=O)c1cn(-c2ccc3c(c2)[C@]2(CC(=O)N(C)C2c2ccccc2)C(=O)N3CC(C)C)nn1 (stereo not given in full)	nt	0.6	nt	nt	nt
O=C1C(Cl)=C(NC(=O)c2ccccc2)C(=O)C(Cl)=C1NC(=O)c1ccccc1	i	-0.4	113.8*	23.2	109.9*	Diaphorase 10uM=86.2*;Diaphorase 30uM=61.4*
Cn1c(CSc2nc3ccccc3n2C)nc2ccccc21	i	-0.2	78.0*	-2.9	45.0
C=CC(=O)N1C/C(=C/c2ccc(Cl)cc2)C(=O)/C(=C\c2ccc(Cl)cc2)C1	i	0.5	75.7*	19.0	25.7
CCCc1c(-c2ccccc2Br)ncn1Cc1ccccc1OC	i	1.5	nt	2.4	nt
O=C(NCc1nnc(SCC(=O)N2CCCCC2)o1)c1c(F)cccc1F	i	-0.1	1.8	-1.4	nt
CCc1nc(Nc2cccc(O)c2)c2oc3ccccc3c2n1	nt	nt	73.2*	7.9	12.4
Cc1ccc(-c2csc(NC(=O)c3ccc(Br)cc3)c2C(=O)O)cc1	nt	-0.1	117.1*	8.3	52.6*	Diaphorase 10uM=39.7;Diaphorase 30uM=34.6
COc1ccc(CN(Cc2cccn2C)S(=O)(=O)c2ccc(C)cc2)cc1	i	-0.7	66.4*	29.9	2.2
Cc1cccc(NC(=O)C2Cc3ccccc3CN2C(=O)OCc2ccccc2)c1C (stereo not given)	i	-0.1	-0.8	28.2	nt
Cc1c(Cl)cccc1N=C1NC(=O)CS1	i	0.7	66.0*	-9.5	43.5
Cc1nc2sc(C(=O)O)c(N)c2c2c1COC(C)(C)C2	i	-0.1	54.3	-5.2	nt
O=C1NC(=O)C(Cc2ccc(Cl)cc2)(c2ccccc2)N1 (stereo not given)	i	0.5	67.8*	-3.5	37.8
Cc1csc(NC(=O)c2cc3c(s2)CCCCC3)n1	i	-2.2	76.6*	9.5	9.6
O=[N+]([O-])c1ccc(S(=O)(=O)Nc2ccc(-c3csc(-c4ccccc4)n3)cc2)cc1	nt	0.0	nt	nt	nt
CCOC(=O)c1c(N)sn(-c2ccccc2C)c1=S	i	-0.8	73.2*	-0.6	35.8
O=C(C1CCCN1S(=O)(=O)c1ccccc1[N+](=O)[O-])N1CCN(c2ccccc2)CC1 (stereo not given)	nt	-0.5	nt	nt	nt
Cc1cc(C)c2c(N)c(C(=O)c3ccc(Cl)cc3Cl)sc2n1	nt	-0.4	2.4	26.8	nt
O=C1C=CC(=O)N1c1ccc2c(c1)C(NC(=O)C(F)(F)F)c1ccccc1-2 (stereo not given)	i	-0.3	97.7*	17.3	51.1*	Diaphorase 10uM=-39.8;Diaphorase 30uM=-29.9
O=C(Cn1nc(-c2ccccc2)c2ccccc2c1=O)Nc1ccc(F)cc1	i	1.4	-6.0	-0.6	nt
S=C(NNC(=S)Nc1ccc(Cl)cc1)NNc1ccccc1	i	0.3	72.9*	-4.9	25.5
COc1ccc(NC2CCCN(Cc3cccc4cnccc34)C2)cc1OC (stereo not given)	i	-0.3	64.8*	-3.1	58.1*	Diaphorase 10uM=9.7;Diaphorase 30uM=1.8
c1ccc(-n2ncc3c(NC4CCCCCC4)ncnc32)cc1	i	-0.1	95.5*	13.8	20.5
